Measurements taken from PubChem BioAssay (Tox21).
Inconclusive results are not listed. Calls of active or inactive are those of the source. Unless noted, the call rests on the fitted dose curve; in most records, active means well fitted curve in the direction sought with a large enough effect in the repeat runs; inconclusive means weak or mixed curves; inactive means no such curve, though single readings can be large; an effect the other way counts as inactive or inconclusive.

Assays:
[1] = qHTS assay to identify small molecule antagonists of the estrogen related receptor signaling pathway with the pleiotropic PPARgamma coactivator (PGC) from Tox21 10K library (AID 1224841; call rule not given here; further: series mostly up to about 92 µM; actives are mostly falling curves and most rising ones were filed inactive; nearly all actives have a fitted effect of over 50% in size)
Summary of the method: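 In the PGC/ERR line, DMSO solutions of test chemicals are pin-delivered to 2,000 cells/well six hours after dispensing. Following eighteen hours' incubation, One-Glo reagent is added and luminescence recorded.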

[2] = qHTS assay to identify small molecule agonists of the estrogen related receptor signaling pathway with the pleiotropic PPARgamma coactivator (PGC) from Tox21 10K library (AID 1224842); further: nearly all actives have a fitted effect of over 15% in size
Summary of the method: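 PGC/ERR reporter cells (NTP line) were seeded 2,000 per well, rested 6 h at 37 C/5% CO2, then pin-dosed with compounds in DMSO for 18 h at 37 C; luciferase read by One-Glo luminescence after 30 min at room temperature.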

[3] = qHTS assay to identify small molecule agonists of the hypoxia (HIF-1) signaling pathway - cell viability counter screen (AID 1224844; calls by dose curve; further: nearly all actives have a fitted effect of over 50% in size)
Summary of the method: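 Same wells as the HIF-1 reporter screen; ME-180 cells carrying HRE-bla, 17 hr treatment at 37C; CellTiter-Glo luminescence read after 30 min at room temperature.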

[4] = qHTS assay to identify small molecule agonists of H2AX (AID 1224845; active means well fitted activation curve with a large enough effect in the signal ratio in the repeat runs, not every such curve was filed as active; the % refers to the signal ratio)
Summary of the method: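 Wild-type CHO-K1 cells plated overnight, then exposed 3 hr at 37C to compounds at 15 concentrations (0.76% DMSO). Lysed, then HTRF anti-pH2AX(S139)-cryptate/anti-H2AX-d2 detection after 24 hr at room temperature; emissions 665 and 620 nm.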

[5] = qHTS assay to identify small molecule agonists of the hypoxia (HIF-1) signaling pathway (AID 1224846; active means well fitted activation curve with a large enough effect in the signal ratio in the repeat runs, not every such curve was filed as active; the % refers to the signal ratio)
Summary of the method: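 In ME-180 cells bearing an HRE-bla construct, 17 h treatment with DMSO-dissolved compounds at 37C was followed by CCF4-AM loading to quantify reporter induction.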

[6] = qHTS assay to identify small molecule agonists of H2AX - cell viability counter screen (AID 1224847; calls by dose curve; further: top concentration of the series differs between compounds; nearly all actives have a fitted effect of over 30% in size)
Summary of the method: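 We seed wild-type CHO-K1 cells overnight, treat them for 3 hr at 37C with compounds in 15-concentration series, and quantify remaining viability by CellTiter-Glo luminescence.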

[7] = qHTS assay to identify small molecule antagonists of the estrogen related receptor (ERR) signaling pathway from Tox21 library (AID 1224848); further: nearly all actives have a fitted effect of over 50% in size
Summary of the method: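 Tox21 10K compounds in DMSO tested for ERR pathway antagonism in NTP's ERR cell line; 18 h, 37 C exposure; ONE-Glo luminescence.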

[8] = qHTS assay to identify small molecule agonists of the estrogen related receptor (ERR) signaling pathway from Tox21 library (AID 1224849; calls by dose curve; further: nearly all actives have a fitted effect of over 15% in size)
Summary of the method: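 Reporter cells (ERR, NTP source) treated with Tox21 10K compounds 18 h, 37 C. Readout: ONE-Glo luminescence, 30 min RT.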

[9] = qHTS RealTime-Glo MT Cell Viability Assay in HepG2 cells - 24 hour (AID 1224867); further: nearly all actives have a fitted effect of over 50% in size
Summary of the method: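 HepG2 cells (600/well) were dispensed with RealTime-Glo reagents, incubated 5 h at 37 °C, then treated with compounds in DMSO for up to 40 h. Nonlytic NanoLuc luminescence reflecting viable cells was read at each stated time point.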

[10] = qHTS RealTime-Glo MT Cell Viability Assay in HEK293 cells - 32 hour (AID 1224868)
Summary of the method: (§1)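 HEK293 cells seeded with NanoLuc/prosubstrate reagent, rested 5 h at 37 C, then dosed and kept at 37 C up to 40 h. Nonlytic real-time luminescence from viable cells read at 0, 8, 16, 24, 32 and 40 h.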

[11] = A CellTox Green Cytotoxicity Assay to monitor cytotoxicity in HEK293 cells - 0 hour (AID 1224869); further: nearly all actives have a fitted effect of over 50% in size
Summary of the method: (§2)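 Homogeneous no-lysis format: HEK293 cell suspension mixed with CellTox Green reagent, seeded, incubated 5 h at 37 C/5% CO2, then dosed by pintool with compound in DMSO.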

[12] = qHTS RealTime-Glo MT Cell Viability Assay in HepG2 cells - 40 hour (AID 1224870); further: nearly all actives have a fitted effect of over 50% in size
Summary of the method: (§3)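 HepG2 cells mixed with RealTime-Glo MT reagents (NanoLuc plus cell-permeant prosubstrate) were seeded at 600 cells/well, incubated 5 h at 37 C/5% CO2, then pinned with compounds in DMSO; nonlytic luminescence tracked viability during 40 h treatment.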

[13] = A CellTox Green Cytotoxicity Assay to monitor cytotoxicity in HEK293 cells - 40 hour (AID 1224871); further: nearly all actives have a fitted effect of over 45% in size
Summary of the method: as §2

[14] = qHTS RealTime-Glo MT Cell Viability Assay in HEK293 cells - 16 hour (AID 1224872)
Summary of the method: as §1

[15] = qHTS RealTime-Glo MT Cell Viability Assay in HepG2 cells - 8 hour (AID 1224873); further: nearly all actives have a fitted effect of over 55% in size
Summary of the method: as §3

[16] = qHTS RealTime-Glo MT Cell Viability Assay in HEK293 cells - 40 hour (AID 1224874); details: RealTime-Glo luminescence; max response: stronger effect = lower value; further: nearly all actives have a fitted effect of over 50% in size
Summary of the method: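 Measured as luminescence from the same continuously cultured HEK293 wells at successive time points (0, 8, 16, 24, 32, 40 h) after compound addition. Reagent present from seeding; dosing at 5 h; incubation 37 C.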

[17] = A CellTox Green Cytotoxicity Assay to monitor cytotoxicity in HEK293 cells - 24 hour (AID 1224875); further: series mostly up to about 77 µM; nearly all actives have a fitted effect of over 45% in size
Summary of the method: as §2

[18] = qHTS assay to identify small molecule antagonists of the estrogen related receptor signaling pathway with the pleiotropic PPARgamma coactivator (PGC) from Tox21 10K library - cell viability counter screen (AID 1224840; active means well fitted cell-killing curve with a large enough effect in the repeat runs, not every such curve was filed as active; further: nearly all actives have a fitted effect of over 40% in size)
Summary of the method: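 Viability counter screen, PGC/ERR cells: 17.5 h compound exposure at 37 C, CellTiter-Fluor fluorescence endpoint.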

[19] = target: Thyrotropin receptor (Homo sapiens) (UniProt P16473); assay: qHTS assay to identify small molecule agonists of the thyroid stimulating hormone receptor (TSHR) signaling pathway (AID 1224843; calls by dose curve; further: nearly all actives have a fitted effect of over 45% in size)
Thyrotropin receptor (Homo sapiens), sequence (P16473 whole entry, looked up): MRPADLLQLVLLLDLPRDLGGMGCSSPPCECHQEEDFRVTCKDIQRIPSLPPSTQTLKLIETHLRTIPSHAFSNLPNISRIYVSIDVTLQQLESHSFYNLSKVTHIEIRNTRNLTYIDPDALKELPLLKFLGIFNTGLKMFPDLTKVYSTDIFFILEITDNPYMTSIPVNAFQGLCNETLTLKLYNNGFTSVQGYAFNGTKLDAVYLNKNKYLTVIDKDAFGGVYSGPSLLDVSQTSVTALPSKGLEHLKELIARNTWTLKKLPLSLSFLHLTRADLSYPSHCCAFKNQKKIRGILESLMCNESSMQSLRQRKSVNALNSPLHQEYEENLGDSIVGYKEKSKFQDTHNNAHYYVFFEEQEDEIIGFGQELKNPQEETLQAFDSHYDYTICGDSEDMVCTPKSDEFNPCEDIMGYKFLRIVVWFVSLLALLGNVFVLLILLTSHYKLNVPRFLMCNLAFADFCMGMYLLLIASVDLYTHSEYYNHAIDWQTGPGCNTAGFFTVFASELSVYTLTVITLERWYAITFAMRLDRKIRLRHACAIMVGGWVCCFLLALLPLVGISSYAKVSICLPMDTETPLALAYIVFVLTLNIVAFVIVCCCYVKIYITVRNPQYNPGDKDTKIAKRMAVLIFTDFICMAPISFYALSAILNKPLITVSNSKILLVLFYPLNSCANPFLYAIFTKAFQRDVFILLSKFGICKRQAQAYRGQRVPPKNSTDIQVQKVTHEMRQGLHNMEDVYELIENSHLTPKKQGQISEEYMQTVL
Summary of the method: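 Using 15 concentrations per compound in triplicate, cAMP production was monitored in TSHR-HEK293 cells after 30 min compound incubation at RT; HTRF reagents followed, with fluorescence intensity recorded after 1 h.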
On the % scale 0 is the no-effect control and ±100 the full control effect.

O=P(O)(O)OCC(O)CO (stereo not given)
inactive: Potency [1] | outcome [2] | outcome [3] | outcome [4] | outcome [5] | Potency [6] | Potency [7] | outcome [8] | outcome [9] | Potency [10] | Potency [11] | outcome [12] | Potency [13] | Potency [14] | outcome [15] | max response [16] -2.63% | Potency [17]

CCCCC(CC)C(=O)OC(C)C (stereo not given)
inactive: outcome [18] | outcome [3] | outcome [4] | Potency [6] | outcome [9] | Potency [10] | Potency [11] | outcome [12] | Potency [13] | Potency [14] | outcome [15] | max response [16] 3.8%

CC(C)CCCC(C)CC=O (stereo not given)
inactive: outcome [18] | outcome [3] | outcome [4] | outcome [5] | Potency [6] | outcome [9] | Potency [10] | Potency [11] | outcome [12] | Potency [13] | Potency [14] | outcome [15] | max response [16] 0.176% | Potency [17]

CC1=CC[C@H](CC=O)C1(C)C
inactive: outcome [19] | outcome [3] | outcome [4] | outcome [5] | Potency [6] | outcome [9] | Potency [10] | Potency [11] | Potency [13] | Potency [14] | outcome [15] | max response [16] 1.6%

c1ccccc1
inactive: Potency [1] | outcome [2] | outcome [19] | outcome [3] | outcome [4] | outcome [5] | Potency [7] | outcome [8] | outcome [9] | Potency [10] | Potency [11] | Potency [13] | Potency [14] | outcome [15] | max response [16] -3.11%

CCCCCCCCCCCCOC(C)=O
inactive: outcome [19] | outcome [3] | outcome [4] | Potency [6] | outcome [9] | Potency [11] | outcome [12] | Potency [13] | Potency [14] | outcome [15] | Potency [17]

CCC(C)N (stereo not given)
inactive: outcome [3] | outcome [4] | outcome [5] | Potency [6] | outcome [9] | Potency [10] | Potency [11] | outcome [12] | Potency [13] | Potency [14] | outcome [15] | max response [16] -5.31% | Potency [17]

CCNC(=O)NCCCOc1cccc(CN2CCCCC2)c1
inactive: outcome [2] | outcome [3] | outcome [4] | outcome [5] | Potency [6] | Potency [7] | outcome [8] | outcome [9] | Potency [10] | Potency [11] | outcome [12] | Potency [13] | Potency [14] | outcome [15] | max response [16] -3.36% | Potency [17]

CN(C1CCCCC1)S(=O)(=O)c1ccccc1N
inactive: outcome [2] | outcome [19] | outcome [3] | outcome [4] | outcome [5] | Potency [6] | Potency [7] | outcome [8] | outcome [9] | Potency [11] | outcome [12] | Potency [13] | outcome [15] | Potency [17]

C[C@H]1O[C@H](O[C@H]2[C@H](O)[C@@H](O)[C@@H](O[C@H]3[C@H](O)[C@@H](O)[C@H](O)O[C@@H]3CO)O[C@@H]2CO)[C@H](O)[C@@H](O)[C@@H]1N[C@H]1C=C(CO)[C@@H](O)[C@H](O)[C@H]1O
inactive: outcome [18] | outcome [3] | outcome [4] | outcome [5] | Potency [6] | outcome [9] | Potency [10] | Potency [11] | Potency [13] | Potency [14] | outcome [15] | max response [16] 6.78% | Potency [17]

O=C(O)Cc1cccc(-c2cc(CCCCCCc3ccc(O[C@H]4O[C@H](CO)[C@@H](O)[C@H](O)[C@@H]4O)c(-c4cccc(CC(=O)O)c4)c3)ccc2O[C@H]2O[C@H](CO)[C@@H](O)[C@H](O)[C@@H]2O)c1
inactive: activation [19] 2.03% [at 0.349 µM] | activity change, negative = cytotoxicity [3] 6.42% [at 0.29 µM] | activation (H2AX phosphorylation) [4] 0.108% [at 0.582 µM] | activation [5] -0.541% [at 0.291 µM] | activity change, negative = cytotoxicity [6] -1.18% [at 0.582 µM] | activity change, negative = cytotoxicity [9] 2.07% [at 0.29 µM] | activity change, negative = cytotoxic [10] 4.81% [at 0.29 µM] | cytotoxicity [11] 3% [at 0.29 µM] | activity change, negative = cytotoxic [12] -21.2% [at 0.29 µM] | cytotoxicity increase [13] -17.8% [at 0.29 µM] | activity change, negative = cytotoxicity [14] 3.33% [at 0.29 µM] | max response [16] -2.4%

CN(C)CCOCCN(C)CCO
inactive: outcome [2] | outcome [19] | outcome [3] | outcome [4] | outcome [5] | Potency [6] | Potency [7] | outcome [8] | outcome [9] | Potency [10] | Potency [11] | outcome [12] | Potency [13] | Potency [14] | outcome [15] | max response [16] -7.32% | Potency [17]

CC(=O)OCCCc1ccccc1
inactive: Potency [1] | outcome [2] | outcome [19] | outcome [3] | outcome [4] | outcome [5] | Potency [7] | outcome [8] | outcome [9] | Potency [10] | Potency [11] | outcome [12] | Potency [13] | Potency [14] | outcome [15] | max response [16] 4.03% | Potency [17]

Nc1ccc(/C=C/c2ccc(N)cc2S(=O)(=O)O)c(S(=O)(=O)O)c1
inactive: activity change, negative = cytotoxicity [3] -0.74% [at 0.29 µM] | activation (H2AX phosphorylation) [4] -0.0976% [at 0.582 µM] | activation [5] -0.978% [at 0.291 µM] | activity change, negative = cytotoxicity [6] 3.7% [at 0.582 µM] | activity, negative = inhibition [7] 4.28% [at 0.349 µM] | activity change, positive = activation [8] 2.43% [at 0.349 µM] | activity change, negative = cytotoxicity [9] 2.78% [at 0.29 µM] | activity change, negative = cytotoxic [10] 0.295% [at 0.29 µM] | cytotoxicity [11] 5.28% [at 0.29 µM] | activity change, negative = cytotoxic [12] 0.506% [at 0.29 µM] | cytotoxicity increase [13] -0.161% [at 0.29 µM] | activity change, negative = cytotoxicity [14] 2.56% [at 0.29 µM] | viability change, negative = cytotoxic [15] 5.84% [at 0.29 µM] | max response [16] 2.9% | activity change [17] 0.201% [at 0.29 µM, stronger effect = higher value]

COC(=O)CCC(=O)O
inactive: outcome [19] | outcome [3] | outcome [4] | outcome [5] | Potency [6] | outcome [9] | Potency [10] | Potency [11] | Potency [13] | Potency [14] | outcome [15] | max response [16] 8.17%

CC(=O)N(CC(O)CO)c1c(I)c(C(=O)NCC(O)CO)c(I)c(C(=O)NCC(O)CO)c1I (stereo not given)
inactive: outcome [3] | outcome [4] | outcome [5] | Potency [6] | outcome [9] | Potency [10] | Potency [11] | outcome [12] | Potency [13] | Potency [14] | outcome [15] | max response [16] 6.97% | Potency [17]

Cc1cc(O)c2c(c1)C(=O)c1cccc(O)c1C2=O
inactive: outcome [18] | outcome [3] | outcome [4] | outcome [5] | outcome [9] | Potency [10] | Potency [11] | outcome [12] | Potency [13] | Potency [14] | outcome [15] | max response [16] 3.33% | Potency [17]

CCOC(=O)CC(CC(=O)OCC)(OC(C)=O)C(=O)OCC
inactive: outcome [18] | outcome [3] | outcome [4] | outcome [5] | Potency [6] | outcome [9] | Potency [10] | Potency [11] | outcome [12] | Potency [13] | Potency [14] | outcome [15] | max response [16] -6.27% | Potency [17]
